We go through 22 compounds from PubChem BioAssay (NCATS).

Molecules are shown by their SMILES. Results filed as inconclusive are left out. A number with no mark means an inactive call. Active and inactive are the calls of the source. The call rests on the fitted dose curve; in most records, active means well fitted cell-killing curve with a large enough effect; inconclusive means small, poorly fitted or top-dose-only effect, or effect the other way; inactive means no such curve, though single readings can be large or run the other way.

Assay [1] is described as follows: Quantitative High-Throughput drug screen in 47 multiple myeloma cell lines against the NCATS MIPE library collection: U266_ATCC cell viability assay (AID 1919864). Further: nearly all actives have a fitted effect of over 35% in size. The procedure, abridged: (§1)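 Plated at 500 cells per well, myeloma lines received MIPE 4.0 compounds by pin tool. Following 48 h culture at 37 °C, CellTiter-Glo luminescence gave viability relative to DMSO and media-only controls.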

The nature of assay [2]: Quantitative High-Throughput drug screen in 47 multiple myeloma cell lines against the NCATS MIPE library collection: XG6_PLB cell viability assay (AID 1919865). Further: nearly all actives have a fitted effect of over 40% in size. The procedure, abridged: as §1
A short description of assay [3]: Quantitative High-Throughput drug screen in 47 multiple myeloma cell lines against the NCATS MIPE library collection: UTMC2_PLB cell viability assay (AID 1919868). Further: nearly all actives have a fitted effect of over 55% in size. The conditions noted are these: CellTiter-Glo ATP luminescence, 48 h; viability (% of DMSO control): at 45.8 µM (top of the series). The method, boiled down:
as §1
In general terms: Cellular ATP, detected with luciferase, serves as a proxy for viable cell number.

Assay [4] is described as follows: Quantitative High-Throughput drug screen in 47 multiple myeloma cell lines against the NCATS MIPE library collection: PE2_PLB cell viability assay (AID 1919869). Further: nearly all actives have a fitted effect of over 35% in size. The procedure, abridged: as §1
The nature of assay [5]: Quantitative High-Throughput drug screen in 47 multiple myeloma cell lines against the NCATS MIPE library collection: PCM6_Riken cell viability assay (AID 1919870). Further: nearly all actives have a fitted effect of over 30% in size. The procedure, abridged:
as §1

Assay [6] is described as follows: Quantitative High-Throughput drug screen in 47 multiple myeloma cell lines against the NCATS MIPE library collection: OPM2_DSMZ cell viability assay (AID 1919872). Further: nearly all actives have a fitted effect of over 30% in size. The procedure, abridged:
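CellTiter-Glo ATP luminescence gave viability after 48 h compound treatment at 37C of 500 multiple myeloma cells per well. Normalisation used DMSO-only wells as 100% and media-only wells as 0% viability; primary qHTS of approved and investigational drugs.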

A short description of assay [7]: Quantitative High-Throughput drug screen in 47 multiple myeloma cell lines against the NCATS MIPE library collection: KMS11_JCRBsus cell viability assay (AID 1919873). Further: nearly all actives have a fitted effect of over 50% in size. The method, boiled down:
as §1

Assay [8] can be described thus: Quantitative High-Throughput drug screen in 47 multiple myeloma cell lines against the NCATS MIPE library collection: KMS28BM_JCRB cell viability assay (AID 1919874). Further: nearly all actives have a fitted effect of over 35% in size. The method, boiled down: as §1
A short description of assay [9]: Quantitative High-Throughput drug screen in 47 multiple myeloma cell lines against the NCATS MIPE library collection: XG1_PLB cell viability assay (AID 1919866). Further: nearly all actives have a fitted effect of over 35% in size. The method, boiled down: as §1
A short description of assay [10]: Quantitative High-Throughput drug screen in 47 multiple myeloma cell lines against the NCATS MIPE library collection: VP6_DJ cell viability assay (AID 1919867). Further: nearly all actives have a fitted effect of over 40% in size. The procedure, abridged:
as §1

A short description of assay [11]: Quantitative High-Throughput drug screen in 47 multiple myeloma cell lines against the NCATS MIPE library collection: RPMI8226_ATCC cell viability assay (AID 1919871). Further: nearly all actives have a fitted effect of over 30% in size. The procedure, abridged:
as §1
Potency means the concentration at half of the fitted maximal effect.

Consider `O=c1c(-c2ccc(O)cc2)coc2cc(O)ccc12`, for which the Potency result in assay [1], in assay [2], in assay [3], in assay [4], in assay [5] and in assay [6] was “inactive” each time. Besides, the Potency entry in [7] and in [8] was “inactive” throughout.
Consider `CC(C)C[C@H](CC(=O)O)C(=O)N[C@@H](Cc1c[nH]c2ccccc12)C(=O)N[C@@H](C)c1ccccc1`, for which the Potency entry in assay [2], in assay [9], in assay [10], in [3], in assay [4] and in assay [5] was “inactive” throughout. Moreover, the Potency entry in assay [6] and in assay [7] was “inactive” throughout.
With `Nc1nc(F)nc2c1ncn2[C@@H]1O[C@H](COP(=O)(O)O)[C@@H](O)[C@H]1O`, the Potency in assay [1] is 0.526 µM (active); in assay [9], 29.6 µM (active). Further, the Potency result in assay [4], in assay [5], in [11], in assay [6] and in assay [7] was “inactive” each time.
As to `COc1cccc(-c2cc(=O)c3ccccc3o2)c1N`, the Potency was 8.33 µM (active) in [1], 1.66 µM (active) in assay [9], 1.32 µM (active) in [10] and 4.18 µM (active) in assay [4]. Moreover, the Potency result in assay [11], in assay [6] and in assay [7] was “inactive” throughout.
As for `CN(C)Cc1ccc(-c2nc3cccc4c3n2CCNC4=O)cc1`, the Potency is 16.6 µM (active) in assay [2]; 20.9 µM (active) in assay [9]; 14.8 µM (active) in assay [10]; 20.9 µM (active) in assay [4]; 14.8 µM (active) in assay [5]; 26.4 µM (active) in assay [7].
For `CC[C@H]1OC(=O)[C@H](C)C(=O)[C@H](C)[C@@H](O[C@H]2O[C@H](C)C[C@H](N(C)C)[C@@H]2O)[C@](C)(OC)C[C@@H](C)C(=O)[C@H](C)[C@H]2N(CCCCn3cnc(-c4cccnc4)c3)C(=O)O[C@]12C`, the Potency entry in assay [1] and in assay [8] was “inactive” each time. Moreover, the results for the Potency in assay [2], in assay [11] and in assay [7] were 4.69 µM (active), 18.7 µM (active) and 16.6 µM (active), respectively.
For `CN1CCN(CCOc2cc(OC3CCOCC3)c3c(Nc4c(Cl)ccc5c4OCO5)ncnc3c2)CC1`, the Potency in assay [2] was 5.26 µM (active); in assay [9], 18.7 µM (active); in assay [10] it was 4.18 µM (active); in assay [4] it was 23.5 µM (active); in assay [5], 9.35 µM (active); in assay [7] it was 23.5 µM (active). Besides, the Potency result in assay [6] was “inactive”.
As for `O=c1c(O)c(-c2ccc(O)cc2)oc2cc(O)cc(O)c12`, the Potency in assay [2] was 14.8 µM (active); in assay [9] it was 16.6 µM (active); in assay [10], 16.6 µM (active); in assay [5], 18.7 µM (active); in [8], 4.69 µM (active).
Regarding `CN(C)c1cc(NC(=O)CNC(C)(C)C)c(O)c2c1C[C@@H]1C[C@H]3[C@H](N(C)C)C(=O)C(C(N)=O)=C(O)[C@@]3(O)C(=O)C1=C2O`, the Potency entry in [1], in [9], in assay [4], in assay [5], in [11] and in assay [7] was “inactive” in each case. The Potency result in assay [8] was “inactive”. Further, the Potency in [3] was 13.2 µM (active).
In the case of `COc1ccc2c(Oc3ccc(NC(=O)c4c(C)n(CC(C)(C)O)n(-c5ccccc5)c4=O)nc3)ccnc2c1`, the Potency entry in assay [1], in assay [6] and in assay [8] was “inactive” throughout.
Regarding `CN(C[C@@H]1COCCO1)S(=O)(=O)Nc1ccc2ccc3ncc(-c4cnn(C)c4)cc3c(=O)c2c1`, the Potency in [1] was 3.32 µM (active); in assay [9], 2.64 µM (active); in assay [10] it was 2.96 µM (active); in assay [3], 3.32 µM (active); in assay [4], 1.48 µM (active); in assay [5], 1.05 µM (active). The Potency was 16.6 µM (active) in assay [11] and 4.18 µM (active) in assay [7].
For `Cc1ccc(/C=N/NC(=O)c2ccccc2Oc2ccccc2)o1`, the figures for the Potency in assay [9], in assay [6] and in assay [7] were 11.8 µM (active), 20.9 µM (active) and 9.35 µM (active), respectively. Moreover, in [10], the Potency result is “inactive”.
`COC(=O)N[C@H](C(=O)N1CCC[C@@H]1c1ncc(-c2ccc(-c3ccc(-c4cnc([C@@H]5CCCN5C(=O)[C@@H](NC(=O)OC)C(C)C)[nH]4)cc3)cc2)[nH]1)C(C)C`: the Potency in assay [2] was 26.4 µM (active); in assay [5], 26.4 µM (active); in [11], 20.9 µM (active); in assay [7], 26.4 µM (active); in [8] it was 20.9 µM (active). Moreover, the Potency result in assay [3] was “inactive”.
Turning to `CC1(C)Cc2c(sc(NC(=S)NC(=O)c3ccccc3)c2C(=O)O)CO1`, the Potency in assay [2] was 14.8 µM (active); in assay [10], 8.33 µM (active); in [3], 20.9 µM (active). Further, the Potency entry in assay [5], in [11], in assay [7] and in assay [8] was “inactive” throughout.
In the case of `O=C(Nc1ccccc1Br)N[C@@H]1CCN(c2ccc(C(F)(F)F)cn2)C1`, the Potency in assay [2] was 23.5 µM (active); in assay [10] it was 18.7 µM (active); in assay [4], 18.7 µM (active); in assay [8], 20.9 µM (active). In addition, in [6], the Potency result was “inactive”.
As to `CC#CCn1c(N2CCC[C@@H](N)C2)nc2c1c(=O)n(Cc1nc(C)c3ccccc3n1)c(=O)n2C`, the Potency result in [2], in [5], in assay [11], in assay [7] and in [8] was “inactive” each time.
On to `C[C@@H]1CCN(C(=O)CC#N)C[C@H]1N(C)c1ncnc2[nH]ccc12`, for which the Potency result in assay [3], in [5] and in assay [6] was “inactive” throughout.
`CN[C@@H](C)C(=O)N[C@H]1CN(C(=O)CC(C)C)CC[C@H]2CC[C@@H](C(=O)NC(c3ccccc3)c3ccccc3)N2C1=O`: the Potency in [2] was 1.32 µM (active); in [4] it was 9.35 µM (active). Besides, the Potency result in assay [6] was “inactive”.
Regarding `CC(C)(C)C(=O)Oc1ccc2c(c1)nc(NC(=O)c1cccc([N+](=O)[O-])c1)n2CCCO`, the Potency result in [2], in assay [4], in assay [5], in [6], in assay [7] and in [8] was “inactive” each time. For the same compound, in assay [11], the Potency is 18.7 µM (active).
As for `CC(C)C(=O)Oc1ccc(CO)cc1[C@H](CCN(C(C)C)C(C)C)c1ccccc1`, the Potency entry in assay [4], in assay [5], in [6], in [7] and in assay [8] was “inactive” each time.
Regarding `C=C1C(=O)OC(CCCCCCCC)C1C(=O)O` (centres undefined), the Potency in assay [2] is 20.9 µM (active); in assay [9], 14.8 µM (active); in assay [5], 23.5 µM (active). In addition, the Potency result in assay [6] and in [8] was “inactive” in each case.
Consider `O=C1C[C@@H](c2ccc(O)cc2)Oc2cc(O)cc(O)c21`, for which the Potency entry in assay [2], in [4], in [5], in [11], in assay [6] and in [7] was “inactive” each time. Besides, the Potency entry in assay [8] is “inactive”.
